# Source: PubChem
# SW480 rerep: induces DNA re-replication in SW480 colon adenocarcinoma cells. Potency, µM (series often up to 46.1 µM), hits mostly activators. SW480 DNA re-replication, Hoechst DNA content imaging, 48 h. 1.8% of 340,000 active; note: nearly all actives have a fitted effect of over 55% in size
#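 Quantitative HTS format with DMSO vehicle controls; 48 hr drug incubation at 37 C, then 40 min Hoechst staining and scanning imager measurement at 405 nm excitation.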
# KB-V1 cytotox: KB-V1 MDR subline cytotoxicity; KB-V1 MDR cells viability, CellTiter-Glo, 72 h; Potency, µM (titrated, usually from 46.1 µM), actives largely listed as cytotoxic; 3.4% of 400,000 active; note: nearly all actives have a fitted effect of over 60% in size
#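 Cells of the MDR subline KB-V1 are plated, dosed with compound at multiple concentrations, and incubated 72 h at 37 degrees C; CellTiter-Glo is then added and luminescence read after 10 min.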
# HT1080NT lethal: kills 2HG-producing HT-1080-NT fibrosarcoma cells | 1.6% of 360,000 active | Potency, µM (titrated, usually from 46.1 µM), usual class: cytotoxic | HT-1080-NT fibrosarcoma viability, CellTiter-Glo ATP luminescence, 48 h;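 note: NT is the 2HG producing partner of a matched IDH1 knockdown line; nearly all actives have a fitted effect of over 55% in size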
#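 HT-1080-NT fibrosarcoma cells (2HG-overproducing), 750 cells/well in RPMI with 5% FBS, dosed after 2 h and incubated 48 h at 37C. CellTiter-Glo luminescence normalized to DMSO and no-cell wells; concentration-response curves fitted and classed.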
# KB-3-1 cytotox: KB-3-1 parental cell cytotoxicity; KB-3-1 viability, CellTiter-Glo ATP luminescence, 72 h; Potency, µM (highest dose often 46.1 µM), usual class: cytotoxic; 1.4% of 400,000 active; note: nearly all actives have a fitted effect of over 60% in size
#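 KB-3-1 parental drug-naive adenocarcinoma cells in DMEM/10% FBS, incubated 72 h at 37 C with pin-transferred compounds across a concentration series. Viability by CellTiter-Glo luminescence; concentration-response curves fitted after normalization.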
# HT1080 IDH1KD tx: toxicity to HT-1080 IDH1 knockdown cells (counter line) | HT-1080 IDH1 knockdown viability, ATP luminescence, 48 h | Potency, µM (top dose mostly 46.1 µM), usual class: cytotoxic | 2% of 360,000 active
#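 After a 2 h attachment period, IDH1KD HT-1080 cells took pin-transferred compound for 48 h at 37 °C; ATP-based luminescence after 10 min room-temperature reagent incubation reported viability.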
# MCF10A rerep: inducers of DNA re-replication in MCF 10A breast cells; MCF 10A DNA re-replication, Hoechst nuclear intensity, 48 h; Potency, µM (doses to about 46.1 µM), most hits filed as activators; 2.9% of 350,000 active; AID 624296; note: nearly all actives have a fitted effect of over 50% in size
# Numbers stand for hits; - = inactive; ? = inconclusive; . = not tested or not shown; ! = not confirmed by another sample; [ ] = another dose, or the depositor's remark. Hits are enriched below; roughly 7.9% of the tested compounds scored in any of these assays. Calls come from the whole dose curve; as a rule, active = well fitted curve in the direction sought with a large enough effect; inconclusive = small, poorly fitted or top-dose-only effect, or another doubt; inactive = no such curve, though single readings can be large; an effect the other way counts as inactive or inconclusive.
SMILES,SW480 rerep,KB-V1 cytotox,HT1080NT lethal,KB-3-1 cytotox,HT1080 IDH1KD tx,MCF10A rerep
COc1cc(OC)cc(-c2cc3nc(C)c(CCC(=O)O)c(C)n3n2)c1,-,-,-,-,-,18.4µM
COc1ccc(-c2nnc(SC(C)C(=O)Nc3nccs3)n2Cc2ccccc2)cc1OC (configuration not stated),-,-,-,-,-,-
CN1CCN(C(=O)c2ccc3c(=O)n(CCc4ccccc4)c(=S)[nH]c3c2)CC1,-,-,-,?,-,-
O=C(CSc1nc2cc3ccccc3cc2[nH]1)Nc1ccc(F)cc1,-,16.4µM!,?,-,?,-
O=C(NCc1ccccc1)c1ccc2c(=O)n(CC3CCCO3)c(=S)[nH]c2c1 (configuration not stated),-,-,-,-,-,-
FC(F)(F)c1ccccc1NC(=S)NN=C1CCCCCC1,11.6µM,?,13µM,?,18.4µM,?
Nc1ncnc(N)c1N=Nc1ccccc1,?,-,?,?,11.6µM,-
Cc1cc(C)c2nc(N(CCCN(C)C)C(=O)c3ccc4c(c3)OCCO4)sc2c1,?,26µM,12µM,?,?,18µM
O=c1oc2ccccc2cc1-c1nc2c(s1)CCCC2,1.16µM,?,-,?,-,1.16µM
C=CCn1c(SCC(=O)c2[nH]c(C)c(C(=O)OC)c2C)nc2scc(-c3ccc(OC)c(OC)c3)c2c1=O,-,6.51µM,-,4.11µM,-,?
OCCCCCCNc1ccc(CCO)cc1,.,-,-,-,-,.
CCn1c(=O)n(CC)c2cc(S(=O)(=O)N3CCC(c4ccccc4)CC3)ccc21,-,23µM,?,-,-,-
O=C(COC(=O)c1cc(=O)[nH]c2ccccc12)NC(=O)c1ccccc1,25.9µM,-,-,-,-,-
Cc1ccc(OCC(=O)NCCNC(=O)c2cnccn2)cc1,-,-,-,-,-,-
CC(=O)c1ccc(Nc2nc(C(N)Cc3ccc(Cl)cc3)cs2)cc1 (configuration not stated),.,-,23µM,?,?,.
N#Cc1c(-c2ccccc2)c(-c2ccccc2)nn(CC(=O)NNC(=O)Nc2ccc(Cl)cc2)c1=O,?,-,6.5µM,18µM,5.8µM,?
Cc1cccc(Nc2nc3ccccc3n3nnnc23)c1,-,-,-,-,-,-
CCCCCCCn1c(NC(=O)CC)nc2ccccc21,-,9.2µM,-,?,?,6.51µM
C=CC[C@@H](Cc1ccc(F)cc1)C(=O)OC[C@@H]1CCCN1C(=O)[C@H](CC=C)CC(=O)N(CCO)Cc1ccccc1,-,21µM,-,?,-,-
CCOc1ccccc1NC(=O)c1cccc(NC(=O)c2ccco2)c1,7.3µM,?,?,2.6µM,2.3µM,6.5µM
COc1ccc(NC(=O)CSC2=C(C#N)C(c3ccco3)C3=C(CCCC3=O)N2)c(OC)c1 (configuration not stated),?,-,-,-,-,?
Cc1cc(NC(=O)c2ccco2)ccc1NC(=O)c1ccco1,-,23.1µM,?,?,-,-
CN1CCN(CCOC2Cc3ccccc3Sc3ccc(Cl)cc32)CC1 (configuration not stated),-,23µM,-,?,-,23µM
O=C(Oc1c(Cl)cc(Cl)c2cccnc12)N1CCCCC1,-,-,-,-,-,-
CC(=O)N(\C=C/C=C/C=C1\Sc2ccccc2C1=O)c1ccccc1,-,?,?,-,?,15µM
SMILES,SW480 rerep,KB-V1 cytotox,HT1080NT lethal,KB-3-1 cytotox,HT1080 IDH1KD tx,MCF10A rerep
CCN(C[C@H]1N[C@@](Cc2ccccc2)(C(=O)OC)[C@H]2C(=O)N(C)C(=O)[C@@H]12)C(=O)Nc1ccc(F)cc1,-,-,-,-,-,-
c1ccc2nccnc2c1,.,?,.,4.6µM,.,.
CCN(CC)S(=O)(=O)c1ccc(-c2cn3ccccc3n2)cc1,.,?,-,-,-,.
CC1CCN(S(=O)(=O)c2cccc(S(=O)(=O)N3CCOCC3)c2)CC1,-,-,-,-,-,-
COc1cccc(OCCCN2CCN(S(=O)(=O)c3ccc(NC(C)=O)cc3)CC2)c1,-,?,?,?,-,-
COc1ccc(NC(=O)c2ccc(Br)o2)cc1,-,-,-,-,-,-
Cc1oc(-c2ccccc2F)nc1CN1CCC(C(=O)NCCc2ccccc2)CC1,.,-,.,-,.,.
O=C(Nc1cccc([N+](=O)[O-])c1)Nc1cccc([N+](=O)[O-])c1,-,-,?,-,?,-
CCOc1ccc(S(=O)(=O)Nc2ccc(OC)c(Cl)c2)c2cccnc12,.,-,.,-,.,.
COc1cc(C(=O)Nc2ccc(C)cn2)c([N+](=O)[O-])cc1OC,-,-,-,-,-,-
COc1ccc(-c2cccc(-c3cc(=O)oc4cc(OC)c(OC)c(OC)c34)c2)cc1,?,23µM,?,?,?,?
CC1CCCCC1NC(=O)NC(=O)CCl (configuration not stated),6.51µM,-,-,?,?,?
Cc1ccc(NC(=O)C2CCCN(S(=O)(=O)c3cnc[nH]3)C2)c(Br)c1 (configuration not stated),-,?,-,-,-,-
Nc1c(N=Nc2ccccc2F)c(=O)[nH]n1-c1ccccc1,-[9.22 µM],-,-,-,-,-
COc1ccc(S(=O)(=O)Nc2cc(SCC(=O)O)c(O)c3ccccc23)cc1,?,?,?,?,-,-
CN(CC1CCCO1)S(=O)(=O)c1ccc(C(=O)Nc2nc(-c3ccccn3)cs2)cc1 (configuration not stated),-,-,?,4.1µM,?,-
Cc1ccc(Cl)c(NC(=O)COC(=O)c2ccccc2C(=O)c2ccc(Cl)c([N+](=O)[O-])c2)c1Cl,3.66µM,-,?,?,?,2.59µM
O=C(NCc1ccncc1)C(=O)Nc1nccs1,-,-,-,-,-,-
c1ccc2c(c1)Cc1cc(CN3CCOCC3)ccc1-2,-,21µM,-,-,-,-
CNc1sc(C(=O)c2ccc(F)cc2)c(N)c1-c1nc2ccccc2s1,5.2µM,-,11µM,-,6.3µM,16µM
O=C(COc1cccc(Br)c1)N/N=C1\CCSC1,-,-,-,-,-,-
COc1ccccc1C(=O)Nc1ccnn1C1CCN(Cc2ccc3nonc3c2)CC1,-,-,-,-,-,-
COc1ccc(NC(=S)NNc2ccc([N+](=O)[O-])cc2S(=O)(=O)Nc2ccc(C)cc2C)cc1,-,?,23µM,?,18µM,?
